High-throughput results: PubChem, University of Kansas High Throughput Screening Laboratory
The list is not random: actives were taken first. Their share in the collection is about 3.5%.
mHTT-CaM PPI inh: mutant huntingtin-calmodulin interaction inhibitors – biochemical, AlphaScreen, primary screen; P42858; inhibition, % at 15 µM; AlphaScreen His-mHTT/GST-CaM binding, luminescence; hit rate 3.6% among 190,000
Pf apPOL inh: Pf-apPOL inhibitors, biochemical, fluorescence; Plasmodium falciparum apicoplast DNA polymerase (apPOL); Recombinant Pf-apPOL, molecular beacon fluorescence, 1.5 h; inhibition, % at 10 µM; AID 1794808, 2022; hit rate 0.25% among 210,000
Each line names hits and unclear results; the compound was inactive in the other large screens. Rule as the data show it: active = inhibition above about 50%; inactive = the rest.

O=C(Nc1nc2c(s1)CCCC2)c1coc(NC(=O)c2cccs2)n1	none
COc1ccc(C(=O)N(C(C)C)C(C)C)cc1[N+](=O)[O-]	none
Cc1ccc(C2N(c3cccc(Cl)c3)C(=O)C3CCCN32)cc1 (stereo not drawn)	none
O=C(NCCc1ccccc1)C1CCN(Cc2ccc(Cl)cc2)CC1	none
O=C1C(=Cc2ccc(Br)cc2)Oc2c1ccc(O)c2CN1CCOCC1	mHTT-CaM PPI inh 56
Cc1ccsc1C1C2=C(CCCC2=O)Nc2ncnn21 (stereo not drawn)	none
Oc1ccccc1-c1cc(-c2ccccc2F)[nH]n1	none (no result: mHTT-CaM PPI inh)
COc1ccc2c(c1)NC1(CCN(C(=O)COc3cccc(C)c3)CC1)c1cccn1-2	mHTT-CaM PPI inh 85
Cc1ccc(C2CC(c3cc(Cl)ccc3O)=NC3(CCN(C)CC3)N2)cc1 (stereo not drawn)	mHTT-CaM PPI inh 100.1
COc1cccc(C2=NC3(CCN(C)CC3)NC(c3cc(Cl)ccc3O)C2)c1 (stereo not drawn)	mHTT-CaM PPI inh 51.6
Cc1ccc2c(c1)c(=O)c(C(=O)O)cn2C	none
CCCC(=O)Nc1ccc2c(c1)CC(C(=O)NCCOC)CO2 (stereo not drawn)	none
O=C(Nc1nc(-c2ccccc2)c(-c2ccccc2)o1)c1cccs1	mHTT-CaM PPI inh 62
CC(=O)Nc1nnc(SCc2cc(=O)c(OC(=O)c3ccco3)co2)s1	none
Cc1c(Cl)cccc1NC(=O)Cn1[nH]c2c(cnc3ccc(F)cc32)c1=O	mHTT-CaM PPI inh 58.0
CC1=NN(c2ccc(I)cc2)C(=O)/C1=C/c1ccc(N(C)C)cc1	mHTT-CaM PPI inh 57
Cc1ccc(NC(=O)C(=O)NCC(c2ccc(F)cc2)N(C)C)c([N+](=O)[O-])c1 (stereo not drawn)	none
Cc1cccc(Oc2cc(NC(=O)Cn3cnc([N+](=O)[O-])n3)cc([N+](=O)[O-])c2)c1	mHTT-CaM PPI inh 57.0
CC(C)Oc1ccc(Br)cc1/C=C(\C#N)c1nn(CCO)c(N)c1C#N	mHTT-CaM PPI inh 53.6
CC(C)C(C(=O)O)N1C(=O)C(=Cc2cccc(Br)c2)SC1=S (stereo not drawn)	mHTT-CaM PPI inh 59
COc1ccc(-c2coc3cc(OCc4ccc(Cl)cc4)ccc3c2=O)cc1OC	none
CS(=O)(=O)N1CC(C(=O)Nc2ccc(F)c(F)c2)C2(CCCCC2)C1 (stereo not drawn)	none
Cc1ccc(C)c(-c2csc(=Nc3ccccc3)n2CCCO)c1	mHTT-CaM PPI inh 100
Cc1cc(C)c2c(N3CCCC3)nc(C(=O)Nc3ccccc3F)nc2n1	none
Cc1nc(-c2cccc(NC(=O)C(c3ccccc3)n3cccc3)c2)cs1 (stereo not drawn)	mHTT-CaM PPI inh 67
CCn1cc2c3c(cccc31)CN(C(=O)COc1ccc(F)cc1)CC2	mHTT-CaM PPI inh 74
O=C(CN1C(=O)C2C3C=CC(CC3)C2C1=O)Nc1cccc(F)c1 (stereo not drawn)	none
O=C(NC1CC1)c1nc2ccccn2c1-c1ccsc1	none
CCOC(=O)CCc1c(CC(=O)OCC)c[nH]c1C=NO	Pf apPOL inh 99 (no result: mHTT-CaM PPI inh)
Cc1ccc(CNC(=O)CCN2N=C(c3ccc(C)cc3)CCC2=O)cc1	none
Cc1ccc(C2=NN(C(=O)CN3CCCCC3)C(c3cccn3C)C2)cc1C (stereo not drawn)	mHTT-CaM PPI inh 91
CC/C(=C/c1ccccc1)c1cccc2[nH]c3c(OC)cccc3c12	mHTT-CaM PPI inh 54
O=C(NCc1cccc(Cl)c1)C1CCN(c2cncnc2N2CCCC2)CC1	mHTT-CaM PPI inh 52
CC1(C)Nc2ccccc2-c2c1ssc2=Nc1cccc(Cl)c1	mHTT-CaM PPI inh 69 (no result: Pf apPOL inh)
N#Cc1c(N=Cc2cc(Cl)cc(Cl)c2O)sc2c1CCC2	none (no result: Pf apPOL inh)
NC(=S)NN=Cc1ccc([N+](=O)[O-])s1	none (no result: mHTT-CaM PPI inh)
Cc1cc(C)c(S(=O)(=O)N2CCCC(C)(C(=O)NCc3cccc(F)c3)C2)c(C)c1 (stereo not drawn)	none
CNC(=O)N1CCC2(CC1)Nc1cc(F)ccc1-n1cccc12	none
Cc1c(C(=O)Nc2c3c(nn2-c2ccc([N+](=O)[O-])cc2)CSC3)cccc1[N+](=O)[O-]	none
Cc1ccc(C(=O)N2CCc3nc4cc(-c5ccccc5)[nH]n4c(=O)c3C2)cc1F	none
CCc1ccc(C2CC(c3ccccc3Cl)Nc3nc(N)nn32)cc1 (stereo not drawn)	mHTT-CaM PPI inh 52
COc1ccc(-c2cc3n(n2)CCCN(Cc2ccoc2)C3)cc1	none
COc1ccc2c(c1)c(CN1CCC(C(=O)NCCN3CCCCC3)CC1)cn2C	none
Cc1ccc(C)c(NC(=O)CN2CCC3(CC2)N=C(c2ccccc2)C(=O)N3)c1	none
Cc1ccc(OCC(=O)N2CCC(CCOc3cccnc3)CC2)cc1	none
O=C1C(=CC=CC2=C(O)c3ccccc3S2(=O)=O)S(=O)(=O)c2ccccc21	mHTT-CaM PPI inh 57 (no result: Pf apPOL inh)
CCOc1ccc(N2CCN(C(C)=O)C(C)C2=O)cc1 (stereo not drawn)	none
O=C(Nc1ccc2oc(-c3cccc(F)c3)nc2c1)c1ccc(Br)o1	none
O=[N+]([O-])c1cc(C=Nc2ccc(Cl)cc2)ccc1Cl	none
